Source: the supplement of paper PMC4371806
Over roughly 1,600 compounds, “plate-normalized OD600 growth (mean of duplicates)” has its median near 0.31; the lowest 2% begin near 0.23. Many of the other results were omitted from the sample, so the lowest values are more common in it than they were.

Test system: Escherichia coli BW25113
Test: plate-normalized OD600 growth (mean of duplicates) (OD600 (normalized)); higher = more growth (less inhibition)
Conditions: 10 µM
Description: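 E. coli BW25113 in LB (100 µl, 96-well, no shaking) was exposed to 10 µM of each compound (here the ChemBridge subset of a ~30,000-member library) and grown at 37°C for 24 h or 15°C for 48 h, in duplicate. Growth was read as OD600 and the duplicate ODs were normalized across screening plates to correct plate-to-plate variation.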

| Compound | plate-normalized OD600 growth (temperature: 15°C, 48 h) | plate-normalized OD600 growth (temperature: 37°C, 24 h) |
| --- | --- | --- |
| Fc1ccc(CN2CCN(c3ncccn3)CC2)cc1 | 0.253 | 0.629 |
| Cc1ccc(S(=O)(=O)N(CC(=O)O)c2cccc(Cl)c2)cc1 | 0.268 | 0.636 |
| CN1CCCN(Cc2ccc([N+](=O)[O-])o2)CC1 | 0.258 | 0.607 |
| O=C(Nc1ccccc1NC(=O)c1ccccc1F)c1ccccc1F | 0.263 | 0.627 |
| Cc1nn(-c2ccccc2)c(N2CCCCC2)c1C=O | 0.266 | 0.62 |
| OC(COc1ccc(C23CC4CC(CC(C4)C2)C3)cc1)CN1CCOCC1 (centres undefined) | 0.243 | 0.592 |
| CN(CCCc1ccccc1)CCc1ccccn1 | 0.26 | 0.659 |
| O=C(O)CCC(=O)Nc1ccc(-c2nc3ccccc3[nH]2)cc1 | 0.247 | 0.602 |
| CC(C)(C)C(=O)ON1C(=O)c2ccccc2C1=O | 0.25 | 0.616 |
| Fc1ccccc1OCCSc1ncnc2nc[nH]c12 | 0.258 | 0.613 |
| Cc1ccc(S(=O)(=O)CCSc2cccc(C(=O)Nc3ccccc3)c2)cc1 | 0.243 | 0.633 |
| N#CC1=C(N)OC2=C(C(=O)CCC2)C1c1cccnc1 (centres undefined) | 0.238 | 0.629 |
| COc1ccccc1NS(=O)(=O)c1ccc(C(C)(C)C)cc1 | 0.254 | 0.618 |
| Cn1cc(/C=C/c2nc3ccccc3c(=O)[nH]2)c2ccccc21 | 0.248 | 0.604 |
| O=Cc1ccc(-c2ccc(Cl)c(C(=O)O)c2)o1 | 0.268 | 0.622 |
| CC(=O)Nc1cccc(NC(=O)Nc2cccc(Cl)c2)c1 | 0.236 | 0.585 |
| Cc1onc(-c2ccccc2Cl)c1C(=O)NCc1ccc2c(c1)OCO2 | 0.261 | 0.619 |
| CC(=O)Nc1ccc(S(=O)(=O)N2CCCC(CO)C2)cc1 (centres undefined) | 0.29 | 0.63 |
| COc1cc(CN2CCSCC2)c([N+](=O)[O-])cc1OC | 0.23 | 0.6 |
| CC1CCCC(C)N1C(=O)Cc1ccccc1 (centres undefined) | 0.233 | 0.611 |
| Cc1[nH]n(-c2ccccc2)c(=O)c1C=O | 0.224 | 0.605 |
| Nc1nc2sc3c(c2cc1C(=O)N1CCOCC1)CCCC3 | 0.253 | 0.625 |
| NS(=O)(=O)c1ccc(-c2ccc(C=O)o2)cc1 | 0.227 | 0.612 |

| Compound | plate-normalized OD600 growth (temperature: 15°C, 48 h) | plate-normalized OD600 growth (temperature: 37°C, 24 h) |
| --- | --- | --- |
| O=C(O)Cn1c2ccccc2c2cc([N+](=O)[O-])ccc21 | 0.226 | 0.625 |
| Cc1ccsc1CN1CCN(c2ccc([N+](=O)[O-])cc2)CC1 | 0.256 | 0.634 |
| CCOc1ccccc1N1CCN(C(=O)c2ccccc2C)CC1 | 0.287 | 0.646 |
| NCC(=O)Nc1ccc(Br)cc1 | 0.227 | 0.606 |
| CCc1ccc(-c2csc(Nc3cccc(OC)c3)n2)cc1 | 0.222 | 0.604 |
| Nc1nc(-c2ccco2)nc(-c2ccco2)n1 | 0.272 | 0.646 |
| O=C(c1cccnc1)N1CCN(C(=O)c2ccco2)CC1 | 0.24 | 0.631 |
| COC(=O)Nc1ccc(S(=O)(=O)N2CCCCC2)cc1 | 0.238 | 0.599 |
| COc1ccc(OC)c(Nc2nc(C)c(C(C)=O)s2)c1 | 0.272 | 0.646 |
| CCOc1ccc(C(=O)c2ccc([N+](=O)[O-])cc2Cl)cc1 | 0.265 | 0.637 |
| Cc1ccc(NC(=O)[C@@H]2C3C=CC(C3)[C@@H]2C(=O)O)c(C)c1 (some centres undefined) | 0.247 | 0.648 |
| COc1cccc(Nc2nc(-c3ccc(OC)c(F)c3)cs2)c1 | 0.245 | 0.609 |
| COc1ccc(CN2CCCN(C)CC2)cc1Br | 0.229 | 0.632 |
| O=C(Nc1ccc(Cl)cc1)c1ccccc1Br | 0.264 | 0.633 |
| CCOc1ccc(NC(=O)CC2Nc3ccccc3NC2=O)cc1 (centres undefined) | 0.273 | 0.648 |
| COc1ccc(CNC2C3CC4CC(C3)CC2C4)c(OC)c1 (centres undefined) | 0.224 | 0.615 |
| CN(C)/C=C/c1c(C=O)c2cc([N+](=O)[O-])ccc2n1C | 0.238 | 0.596 |
| CC1=C(C#N)C(c2ccc(N(C)C)cc2)C2=C(CCCC2=O)N1 (centres undefined) | 0.248 | 0.638 |
| CC1(C)CC(=O)C2=C(C1)Nc1ccccc1NC2c1ccc(Br)cc1 (centres undefined) | 0.275 | 0.627 |
| c1ccc2c(c1)CCN(Cc1ccncc1)C2 | 0.236 | 0.651 |
| CC1=C(C#N)C(c2cccnc2)C2=C(CC(c3ccc(Cl)cc3)CC2=O)N1 (centres undefined) | 0.225 | 0.623 |
| CCOC(=O)N1CCN(Cc2cc(C)ccc2C)CC1 | 0.266 | 0.646 |
| CC(=O)Nc1ccc2oc(-c3cccc(I)c3)nc2c1 | 0.235 | 0.614 |

| Compound | plate-normalized OD600 growth (temperature: 15°C, 48 h) | plate-normalized OD600 growth (temperature: 37°C, 24 h) |
| --- | --- | --- |
| COCc1cc(C)nc(NN)c1C#N | 0.258 | 0.622 |
| O=C1CCCc2c1nc(-c1cccc([N+](=O)[O-])c1)n2O | 0.224 | 0.596 |
| O=C(/C=C/c1ccc(-c2cc(Cl)ccc2Cl)o1)c1ccco1 | 0.25 | 0.612 |
| c1cc2cn[nH]c2cc1NC1CCCCCC1 | 0.233 | 0.604 |
| O=C(O)c1ccc(NS(=O)(=O)c2cccc(C(=O)Nc3ccccc3)c2)cc1 | 0.245 | 0.603 |
| CN(C)c1nc(N)nc(-c2ccco2)n1 | 0.226 | 0.632 |
| O=C(Nc1cccc([N+](=O)[O-])c1)c1cc(S(=O)(=O)Nc2ccccc2)ccc1Cl | 0.256 | 0.621 |
| Cc1ccc(N2C(=O)CC(N3CCN(c4ccc([N+](=O)[O-])cc4)CC3)C2=O)c(C)c1 (centres undefined) | 0.218 | 0.612 |
| C=CCSc1nc(N)c(C#N)c(CC)c1C#N | 0.239 | 0.605 |
| CCCn1c(SCCC(=O)O)nc2ccccc21 | 0.257 | 0.621 |
| NNC(=O)c1cc(-c2ccc([N+](=O)[O-])cc2)nc2ccccc12 | 0.251 | 0.647 |
| O=[N+]([O-])c1ccc(N2CCN(Cc3ccc(Br)s3)CC2)cc1 | 0.242 | 0.58 |
| Cc1cccc(NC(=O)COc2ccc(C)c(C)c2)c1 | 0.237 | 0.601 |
| O=c1[nH]c2nonc2nc1Nc1ccccc1 | 0.245 | 0.603 |
| CCC1CCCCN1C(=O)c1cccc([N+](=O)[O-])c1C (centres undefined) | 0.247 | 0.612 |
| Cc1ccccc1CN(C)C1CCN(C)CC1 | 0.256 | 0.628 |
| CCCN1CCC(NCCc2ccccc2OC)CC1 | 0.252 | 0.619 |
| C=CCSc1nc(O)c(CC)c(=O)n1-c1ccccc1 | 0.233 | 0.62 |
| CCOc1ccc(Nc2nc(-c3ccc(CC(C)C)cc3)cs2)cc1 | 0.223 | 0.624 |
| CC1(C)CC(=O)C2=C(C1)Nc1ccccc1NC2c1cc2c(cc1[N+](=O)[O-])OCO2 (centres undefined) | 0.225 | 0.606 |
| COc1ccc(S(=O)(=O)N2CCN(Cc3cccc(F)c3)CC2)cc1 | 0.245 | 0.614 |
| CCN(CCN(C)C)C1CCCCCC1 | 0.26 | 0.618 |
| Cc1nc(N)nc(OCC(F)(F)C(F)F)c1Br | 0.221 | 0.604 |

| Compound | plate-normalized OD600 growth (temperature: 15°C, 48 h) | plate-normalized OD600 growth (temperature: 37°C, 24 h) |
| --- | --- | --- |
| O=C(O)CSc1nccn1Cc1ccccc1 | 0.244 | 0.625 |
| CC(=O)Nc1ccc(S(=O)(=O)N2CCN(C)CC2)cc1 | 0.258 | 0.646 |
| Cc1nc(-c2ccccc2)cc(N2CCCC2)n1 | 0.253 | 0.616 |
| Cc1ccc2nc(/C(C#N)=C\c3ccco3)[nH]c2c1 | 0.242 | 0.599 |
| COc1ccc(C)cc1NCc1ccc(SC)cc1 | 0.282 | 0.644 |
| COc1ccccc1NS(=O)(=O)c1ccc(Cl)cc1 | 0.256 | 0.651 |
| O=C(COc1ccc(Cl)cc1Cl)Nc1ccc(C(=O)O)cc1 | 0.261 | 0.618 |
| COc1ccc(-c2csc(N)n2)cc1Br | 0.26 | 0.647 |
| C=CCOc1ccccc1CN1CCCN(C)CC1 | 0.217 | 0.595 |
| COc1cccc(NC(=O)c2ccncc2)c1 | 0.261 | 0.618 |
| Cc1[nH]nc2c1C(c1ccccc1I)C(C#N)=C(N)O2 (centres undefined) | 0.233 | 0.613 |
| c1ccc(CCN2CCN(c3ccccc3)CC2)cc1 | 0.227 | 0.62 |
| O=C(c1ccc([N+](=O)[O-])o1)N1CCN(c2cccc(Cl)c2)CC1 | 0.212 | 0.611 |
| O=C(Nc1ccc(Oc2ccc(NC(=O)c3cccnc3)cc2)cc1)c1cccnc1 | 0.27 | 0.629 |
| CCOC(=O)N1CCN(Cc2ccc(N(C)C)cc2)CC1 | 0.219 | 0.58 |
| CN(C)c1ccc(CN2CCc3ccccc3C2)cc1 | 0.244 | 0.619 |
| c1ccc(OCCCCN2CCCCC2)cc1 | 0.241 | 0.621 |
| Nc1ccc(Cl)cc1SCC(=O)O | 0.242 | 0.599 |
| CCN(Cc1ccccc1)C(=O)Cc1ccccc1 | 0.262 | 0.642 |
| CC(=O)N1CCC(NC2CCCCCC2)CC1 | 0.269 | 0.62 |
| Cc1ccc(C2C(C#N)=C(N)Oc3n[nH]c(C)c32)s1 (centres undefined) | 0.246 | 0.658 |
| COc1cccc(N2CCN(C3C4CC5CC(C4)CC3C5)CC2)c1 (centres undefined) | 0.291 | 0.627 |
| COc1ccc(-c2cc(=O)n(CCC#N)[nH]2)cc1 | 0.266 | 0.622 |

| Compound | plate-normalized OD600 growth (temperature: 15°C, 48 h) | plate-normalized OD600 growth (temperature: 37°C, 24 h) |
| --- | --- | --- |
| CC1CCC2(CC1)C(C#N)C(=O)NC(=O)C2C#N (centres undefined) | 0.244 | 0.615 |
| N#CCCS(=O)(=O)c1ccc(Br)cc1 | 0.258 | 0.63 |
| COc1ccc(S(=O)(=O)N2CCCC(C)C2)cc1 (centres undefined) | 0.266 | 0.639 |
| O=C1CC(N2CCOCC2)C(=O)N1c1ccc(I)cc1 (centres undefined) | 0.257 | 0.645 |
| O=[N+]([O-])c1ccc2[nH]c3c(c2c1)CCCC3NC1CCN(CCc2ccccc2)CC1 (centres undefined) | 0.249 | 0.578 |
| CCCCOC(=O)Nc1nnc(CCc2ccccc2)s1 | 0.265 | 0.623 |
| COc1cc(C(=O)n2c(C)nc3ccccc32)cc(OC)c1OC | 0.246 | 0.616 |
| C=CCNC(=O)c1ccc(CN2CCc3ccccc3C2)cc1 | 0.217 | 0.6 |
| Cc1n[nH]c(=O)c2cc3c(C)n[nH]c(=O)c3cc12 | 0.259 | 0.622 |
| CCOC(=O)N1CCN(Cc2ccccc2Cl)CC1 | 0.244 | 0.621 |
| Cc1ccc(C(C)NC(=O)c2ccccc2)c(C)c1 (centres undefined) | 0.267 | 0.619 |
| Brc1ccc(CN2CCN(Cc3ccc4c(c3)OCO4)CC2)s1 | 0.262 | 0.639 |
| N#C/C(=C\c1ccc(Br)o1)c1nc(-c2ccccc2)cs1 | 0.246 | 0.6 |
| CC(=O)c1sc(N2N=C(c3ccccc3)CC2c2ccccc2)nc1C (centres undefined) | 0.254 | 0.656 |
| CN1CCN(C(=O)CC(c2ccccc2)c2ccccc2)CC1 | 0.253 | 0.62 |
| Nc1ccc(Br)cc1-c1nc2ccccc2[nH]c1=O | 0.254 | 0.608 |
| CN(CCc1ccccn1)Cc1ccc(Cl)c(Cl)c1 | 0.222 | 0.622 |
| COc1ccc(-c2cn3ccccc3n2)cc1F | 0.229 | 0.633 |
| CCN(CC)CCN(C)Cc1cccc([N+](=O)[O-])c1 | 0.245 | 0.601 |
| CC(=O)NC(C)(CC(=O)c1ccccc1)c1ccccc1 (centres undefined) | 0.227 | 0.639 |
